The panel holds about 79,000 compounds, 15% with a hit somewhere; the sample as a whole holds those more often. A number with no mark means an inactive call. Activity calls are given as the source filed them. No stated cut-off is given here; in the data, active means growth inhibition above about 70%; inactive means the rest.
Legend:
[1] = NCI Yeast Anticancer Drug Screen. Data for the rad50 strain (AID 155);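 further: 0% = growth of vehicle-only cultures of the same strain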; details: S. cerevisiae rad50 strain growth inhibition, active compounds read high
In short: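 Readout: growth inhibition relative to vehicle-treated cultures. Compound exposure was carried out in a genetically defined yeast strain deficient in DNA damage repair.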

[2] = NCI Yeast Anticancer Drug Screen. Data for the mec2-1 strain (AID 157); details: S. cerevisiae mec2-1 strain, active compounds read high
In short: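 Each compound was tested on mec2-1 yeast, a strain altered in DNA damage repair or cell cycle control. Growth inhibition is reported relative to vehicle.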

[3] = NCI Yeast Anticancer Drug Screen. Data for the sgs1 mgt1 strain (AID 161);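 further: 0% = growth of cultures given vehicle only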; details: S. cerevisiae sgs1 mgt1 strain, active compounds read high
In short: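 Mutant yeast exposed to compound; growth scored against vehicle-only wells.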

[4] = NCI Yeast Anticancer Drug Screen. Data for the cln2 rad14 strain (AID 165);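 further: 0% = growth equal to vehicle treated cultures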; details: S. cerevisiae cln2 rad14 strain, active compounds read high
In short: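 Test compounds were added to cln2 rad14 yeast cultures; inhibition of growth was then determined by comparison with vehicle treatment.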

[5] = NCI Yeast Anticancer Drug Screen. Data for the bub3 strain (AID 167); details: S. cerevisiae bub3 mutant strain, active compounds read high
In short: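 Readout: yeast growth inhibition, expressed relative to vehicle-only wells. The test organism is a mutant strain from a panel with lesions in DNA repair or checkpoint genes.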

[6] = NCI Yeast Anticancer Drug Screen. Data for the mlh1 rad18 strain (AID 175); details: S. cerevisiae mlh1 rad18 strain growth inhibition, active compounds read high
In short: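 Inhibition values reflect reduced growth of mutant yeast versus vehicle-treated controls following compound exposure; the mutations affect DNA damage repair.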

[7] = at 5.0 µM (retest, dose inferred, filed as 0.5)
[8] = at 50.0 µM (retest, dose inferred, filed as 5.0)

SMILES	growth inhibition [1, 7]	growth inhibition [1, 8]	growth inhibition ([1]; at 50.0 µM)	growth inhibition [2, 7]	growth inhibition [2, 8]	growth inhibition ([2]; at 50.0 µM)	growth inhibition [3, 7]	growth inhibition [3, 8]	growth inhibition ([3]; at 50.0 µM)	growth inhibition [4, 7]	growth inhibition [4, 8]	growth inhibition ([4]; at 50.0 µM)	growth inhibition [5, 7]	growth inhibition [5, 8]	growth inhibition ([5]; at 50.0 µM)	growth inhibition [6, 7]	growth inhibition [6, 8]	growth inhibition ([6]; at 50.0 µM)
COC(=O)C1=C(/C=C/C(C)=O)NC(C)=C(C(=O)OC(C)C)C1c1ccccc1Cl (configuration not stated)	40%	95% (active)	49.3%	34%	97% (active)	62.5%	37%	96% (active)	24.5%	65%	95% (active)	33.5%	40%	97% (active)	41.2%	34%	95% (active)	51.4%
CC(NNC(=S)N1CCCC1)c1ccccn1 (configuration not stated)	63%	97% (active)	98.8% (active)	52%	98% (active)	98.7% (active)	63%	98% (active)	98.9% (active)	48%	98% (active)	99% (active)	53%	98% (active)	99.2% (active)	60%	98% (active)	98.8% (active)
O=C(OC12CCCCC1CCCC2)c1ccc([N+](=O)[O-])cc1 (configuration not stated)	28%	98% (active)	98% (active)	29%	99% (active)	99.5% (active)	32%	99% (active)	99.1% (active)	11%	99% (active)	99.5% (active)	33%	99% (active)	99.4% (active)	44%	98% (active)	99.2% (active)
O=[N+]([O-])c1ccc(S(=O)/N=C/c2ccccc2)c([N+](=O)[O-])c1 (configuration not stated)	-2%	96% (active)	48.2%	-4%	98% (active)	45.5%	2%	94% (active)	67.6%	1%	82% (active)	9%	-4%	97% (active)	25.9%	-4%	97% (active)	74.3% (active)
CCC(C)SSc1ccccc1C(=O)Nc1ccc(Cl)cc1 (configuration not stated)	3%	52%	79.5% (active)	14%	93% (active)	93.9% (active)	-12%	83% (active)	91.7% (active)	-5%	85% (active)	74.1% (active)	-2%	93% (active)	91.3% (active)	7%	91% (active)	87.7% (active)
CC1=C(C)CC(C#N)(C#N)C(C#N)(C#N)C1	-12%	80% (active)	83.9% (active)	10%	92% (active)	79.6% (active)	-13%	80% (active)	82.2% (active)	-18%	86% (active)	38.1%	30%	97% (active)	58.7%	6%	97% (active)	75.3% (active)
CCCCCC(CN(C)C)C(O)/C=C\c1ccccc1 (configuration not stated)	0%	-8%	74.7% (active)	-1%	-4%	48.6%	-10%	-22%	72.1% (active)	-1%	-6%	4.9%	-2%	-10%	1.6%	8%	-9%	68.5%
O=[N+]([O-])C(/C=C(\Cl)n1nnc2ccccc21)=C(/Cl)n1nnc2ccccc21	25%	36%	-1.95%	17%	18%	-3.7%	13%	26%	25.2%	11%	11%	13.4%	27%	27%	14.4%	22%	35%	17.3%
Cn1c(=O)c2c(ncn2-c2ccncc2)n(C)c1=O	-5%	0%	11.4%	-4%	-5%	-3.9%	-3%	-7%	15.9%	-3%	31%	73.8% (active)	-9%	-8%	-5.35%	-5%	-2%	4.8%
Cn1c2c(c3ccccc31)CCN(CCCN1CCN(c3ccccc3)CC1)C2=O	49%	49%	90.1% (active)	43%	43%	89.2% (active)	58%	58%	90.4% (active)	38%	38%	91.5% (active)	51%	51%	91.3% (active)	41%	41%	84.7% (active)
CCCCCCCCCCCCCCCCNCCCCCCCC(=O)O	-1%	64%	75% (active)	4%	49%	35.2%	14%	92% (active)	75.9% (active)	7%	26%	72% (active)	6%	73% (active)	39.2%	2%	66%	74.5% (active)
C[C@]12CC[C@H](O)C[C@@H]1CC[C@@H]1[C@@H]2CC[C@]2(C)C=CC[C@@H]12	-3%	2%	49.4%	-7%	-4%	33.4%	-21%	1%	46.8%	-6%	0%	77.5% (active)	9%	23%	95.1% (active)	-24%	33%	58.8%
C#CCOC(=O)Nc1nc2ccc(SC#N)cc2s1	9%	90% (active)	97.8% (active)	-5%	87% (active)	96.8% (active)	3%	98% (active)	97.7% (active)	0%	92% (active)	96.4% (active)	14%	90% (active)	97.6% (active)	4%	96% (active)	97.2% (active)
CCCCCCCCCCCC(=O)N(CCOC(=O)c1ccco1)CCOC(=O)c1ccco1	46%	96% (active)	99% (active)	43%	99% (active)	99% (active)	31%	98% (active)	99.2% (active)	29%	98% (active)	98.5% (active)	34%	96% (active)	97.8% (active)	34%	97% (active)	98.8% (active)
CCCCC1=NCCc2c1cc1c([nH]c3ccccc31)c2C	-3%	57%	9.2%	-19%	7%	46.2%	-8%	85% (active)	52.5%	-1%	26%	48%	-3%	35%	76% (active)	3%	97% (active)	56.4%
CC(C)(C)c1cc(C2c3cc4c(cc3OC(O)(CO)C2C(=O)O)OCO4)cc(C(C)(C)C)c1O (configuration not stated) (tested in a mixture with another compound)	-23%	39%	49.9%	-6%	61%	50.1%	-20%	50%	37%	5%	68%	72.1% (active)	-10%	63%	55%	11%	73% (active)	52.6%
Oc1cccc2cc(Br)cnc12	24%	99% (active)	84% (active)	-17%	99% (active)	91.6% (active)	-10%	99% (active)	81.5% (active)	2%	99% (active)	88.8% (active)	-25%	99% (active)	88.2% (active)	21%	99% (active)	74.7% (active)
CCc1ccc(/C=C/c2ccc([N+](=O)[O-])cc2)nc1	0%	68%	62.2%	-5%	41%	40.6%	-5%	42%	33.5%	6%	39%	7.1%	-5%	-8%	45.9%	3%	44%	69.5%
ON(C(=Nc1ccc(Cl)cc1)c1ccccc1)c1ccccc1	-10%	98% (active)	98% (active)	7%	99% (active)	99.2% (active)	-5%	99% (active)	99% (active)	-11%	98% (active)	99.2% (active)	7%	98% (active)	98.8% (active)	9%	99% (active)	99% (active)

Reference: PubChem BioAssay (NCI)
